In ChEMBL document CHEMBL3988442, “University of Dundee, Small-Polar-MMV Screening Library” (2021):

Molecular target: Shiga toxin 2 (Escherichia coli O157:H7) (UniProt P09385+P09386)
Assay: E. coli 0.157:H7 Shiga Toxin SOP - stx2 screening assay
Type: functional
Set-up: scale not given: direction of the effect not stated beside the values
Conditions: 30 µM

Row | SMILES | Percent Effect [%]
1 | Cc1cc(-c2cnn(CCNC(=O)c3cccnc3)c2C2CC2)on1 | -2.62
2 | O=C(NCC1CC1)c1nc(COc2ccc3c(c2)OCO3)no1 | -58.6
3 | CCN(Cc1nc2c(cnn2C)c(=O)[nH]1)c1cccc(Cl)c1 | 19.9
4 | O=C(N1CCCC1)N1CCC2(CCCN(CCOc3ccccc3)C2)C1 (stereo not given) | -4.82
5 | CN(C)C(=O)NC1COC2(CCN(C(=O)Nc3ccccc3)CC2)C1 (stereo not given) | -15.4
6 | Clc1ccccc1CN1CCc2nc(C3CCCCN3)ncc2C1 (stereo not given) | -35.9
7 | O=C(c1cccs1)N1CCC(Cn2nc(-c3ccco3)ccc2=O)CC1 | 5.24
8 | O=C(Cn1cc(C(=O)O)ccc1=O)Nc1ccc(F)cc1Cl | -28.6
9 | O=C(O)CC1CN(Cc2ccccc2)CCO1 (stereo not given) | -5.59
10 | Cc1ccc(NC2CCN(C(=O)c3cnc(C)s3)CC2)nn1 | -19.5
11 | Cn1cccc1C(=O)NCc1cnc2n1CCN(C(=O)N1CCCC1)C2 | -94.8
12 | O=C1NCCN1C1CCCN(Cc2nnc(-c3ccc(F)cc3)o2)C1 (stereo not given) | -40.1
13 | CC(=O)N1CCC(c2cncc(Oc3ccccc3)n2)CC1 | 3.32
14 | Cc1ccc(-c2nc(CNCC3CN(C)CCO3)cs2)o1 (stereo not given) | -23.7
15 | O=C(N1CCCCC1)N1CCN(CC(O)c2ccc(F)cc2)CC1 (stereo not given) | 31.9
16 | Cc1cccnc1CN1CCC(c2nnc(Cn3cccn3)n2C)CC1 | -18.5
17 | CC(=O)N1CCCC1c1ccc(-c2c(C)noc2C)cn1 (stereo not given) | -2.58
18 | Cc1cc(CN(C)C(=O)NCc2cccc(N3CCCC3=O)c2)no1 | -15
19 | N#Cc1ccccc1OCCN1CCn2c(nnc2C2CC2)C1 | -21.3
20 | Cc1nc(CN(C)C2CCN(CC(=O)N3CCOCC3)C2)no1 (stereo not given) | 11.2

Row | SMILES | Percent Effect [%]
21 | O=C(CCC1CC1)N1C[C@@H](CN2CCCC2)[C@@H](CO)C1 | -35.6
22 | Cc1cc(NCc2cc3n(n2)CCCN(C(=O)N(C)C)C3)ncn1 | -3.81
23 | CCN(CC)C(=O)CCNC(=O)N1CCC(c2ccccc2)C1 (stereo not given) | -20.3
24 | COCCN1CCCC12CCN(C(=O)CC1CCCC1)CC2 | -6.17
25 | COc1ccc(CNC(=O)c2nn(C)c3c2CS(=O)(=O)CC3)cc1OC | -18.6
26 | CCOC(=O)N1CCN(C(=O)c2sc(-c3ccc(F)cc3)nc2C)CC1 | 8.24
27 | CN(c1ccc(C(=O)NCCCN2CCOCC2)c(Cl)c1)S(C)(=O)=O | -32.5
28 | O=C([C@@H]1CCO[C@@H]2CCN(Cc3cccnc3)C[C@H]21)N1CCCCO1 | -26.6
29 | Cc1csc(C2CCCCN2C(=O)CN(C)Cc2ccccc2)n1 (stereo not given) | 8.13
30 | CCc1cc(NC2CCN(S(C)(=O)=O)CC2)n2nc(C)c(C)c2n1 | -16
31 | O=C(CCc1cccs1)N1CCC(Nc2cccnn2)CC1 | -26.6
32 | O=C(NCCNc1ncccn1)N1CCSCC1 | 17.7
33 | COCC(=O)N1CCC2(CCN(Cc3ccccn3)CC2)CC1 | -8.31
34 | COCCNc1nc2c(c(NCc3ccncc3)n1)CCNCC2 | -12.3
35 | CCn1cnnc1CNC(=O)N1CCN(c2cccs2)CC1 | -43.6
36 | CC1CN(CC(=O)Nc2nncs2)CCN1c1nccs1 (stereo not given) | 27.5
37 | O=S(=O)(NC1=NCN(CCc2cccs2)CN1)c1ccc(F)cc1 | -18.8
38 | Cc1nc(CN2CCO[C@@H]3CN(C(=O)NC(C)C)CC[C@@H]3C2)cs1 | -4.73
39 | Cn1cccc1C(=O)N1CCC2(CC1)CN(c1ccccn1)CCO2 | -7.72
40 | CCN(CC)C1CCN(C(=O)NCc2nncn2CC)CC1 | -26
